# Experimental data reported in the supplement of paper PMC8728848.
# Only a selection was taken, and the strongest signals are over-represented in it overall.
# How the values were obtained:
# Test in all cases: glycan array binding signal (z-score within array); higher = stronger binding
# Conditions in all cases: glycan notation: IUPAC condensed, linker removed
# [1] = tested on: GlcNAc(b1-4)GlcNAc(b1-4)GlcNAc(b1-4)GlcNAc(b1-4)GlcNAc
# Method in brief: (§1)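 Glycan array data were curated from 3228 arrays in the Consortium for Functional Glycomics database and kept only where the protein sequence was available. Glycan names were converted to IUPAC-condensed notation, and columns mapping to the same glycan were averaged. The binding signal is a within-array Z-score, averaged across arrays of the same protein sequence at different concentrations or buffers and across linkers. Negative Z-scores can be read as non-binding.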
# [2] = tested on: GlcNAc(b1-4)GlcNAc(b1-4)GlcNAc(b1-4)GlcNAc(b1-4)GlcNAc(b1-4)GlcNAc
# Method in brief: as §1
# GlcNAc3Prop(b1-4)GlcNAc = tested on: GlcNAc3Prop(b1-4)GlcNAc
# Method in brief: as §1
# [3] = tested on: GlcNAc(b1-3)[GlcNAc(b1-4)][GlcNAc(b1-6)]GlcNAc
# Method in brief: as §1
# [4] = tested on: GlcNAc(b1-4)[GlcNAc(b1-6)]GalNAc
# Method in brief: as §1
# GlcNAc(b1-6)GalNAc = tested on: GlcNAc(b1-6)GalNAc
# Method in brief: as §1
# Kdn(a2-3)Gal(b1-3)GlcNAc = tested on: Kdn(a2-3)Gal(b1-3)GlcNAc
# Method in brief: as §1
# [5] = tested on: GlcNAc(b1-3)[GlcNAc(b1-6)]Gal(b1-4)GlcNAc
# Method in brief: as §1
# [6] = tested on: GlcNAc(b1-6)Gal(b1-4)GlcNAc
# Method in brief: as §1
# [7] = tested on: GlcNAc6S(b1-3)Gal(b1-4)GlcNAc
# Method in brief: as §1
# Chain of CHT (Homo sapiens) (chain, as listed by the source): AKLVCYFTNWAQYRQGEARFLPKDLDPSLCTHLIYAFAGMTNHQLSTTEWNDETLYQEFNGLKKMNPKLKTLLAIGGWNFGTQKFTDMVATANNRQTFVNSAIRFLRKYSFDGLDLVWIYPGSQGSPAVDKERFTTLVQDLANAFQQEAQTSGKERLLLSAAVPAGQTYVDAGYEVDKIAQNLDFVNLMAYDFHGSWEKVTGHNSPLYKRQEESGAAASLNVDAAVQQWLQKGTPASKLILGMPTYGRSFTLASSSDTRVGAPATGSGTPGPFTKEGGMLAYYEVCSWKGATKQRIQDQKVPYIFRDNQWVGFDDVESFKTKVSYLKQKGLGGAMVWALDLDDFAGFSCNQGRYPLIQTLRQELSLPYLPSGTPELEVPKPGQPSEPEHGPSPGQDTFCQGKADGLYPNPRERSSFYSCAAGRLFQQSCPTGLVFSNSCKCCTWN
# Chain of CHI3L1 (Homo sapiens), P36222 (P36222 whole entry): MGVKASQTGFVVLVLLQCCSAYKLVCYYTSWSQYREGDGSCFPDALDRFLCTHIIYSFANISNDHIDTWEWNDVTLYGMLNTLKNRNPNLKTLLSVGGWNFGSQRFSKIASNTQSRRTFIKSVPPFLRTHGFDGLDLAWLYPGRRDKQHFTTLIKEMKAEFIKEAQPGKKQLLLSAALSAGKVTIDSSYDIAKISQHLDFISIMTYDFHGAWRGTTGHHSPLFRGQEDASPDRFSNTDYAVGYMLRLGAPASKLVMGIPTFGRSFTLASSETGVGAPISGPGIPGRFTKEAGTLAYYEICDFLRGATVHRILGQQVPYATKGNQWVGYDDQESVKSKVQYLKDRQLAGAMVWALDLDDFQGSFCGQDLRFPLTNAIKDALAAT
# Chain of PILRa (Mus musculus), Q2YSF3 (Q2YSF3 entry or part of it): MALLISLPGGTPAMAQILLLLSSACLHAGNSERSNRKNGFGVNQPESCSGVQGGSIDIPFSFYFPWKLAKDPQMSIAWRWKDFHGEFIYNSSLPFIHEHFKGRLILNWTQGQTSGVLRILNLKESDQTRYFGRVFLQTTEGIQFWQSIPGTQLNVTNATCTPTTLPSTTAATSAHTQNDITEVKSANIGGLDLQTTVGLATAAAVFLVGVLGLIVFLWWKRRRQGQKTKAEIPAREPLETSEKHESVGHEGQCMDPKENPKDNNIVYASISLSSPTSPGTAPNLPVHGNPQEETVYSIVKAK
# Chain of Avaren (Actinomycete K97) (chain, as listed by the source): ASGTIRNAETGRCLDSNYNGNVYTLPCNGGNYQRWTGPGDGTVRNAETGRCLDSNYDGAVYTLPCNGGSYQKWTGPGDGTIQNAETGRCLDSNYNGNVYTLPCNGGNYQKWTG
# Chain of PILRb (Mus musculus), Q2YSF2 (Q2YSF2 entry or part of it): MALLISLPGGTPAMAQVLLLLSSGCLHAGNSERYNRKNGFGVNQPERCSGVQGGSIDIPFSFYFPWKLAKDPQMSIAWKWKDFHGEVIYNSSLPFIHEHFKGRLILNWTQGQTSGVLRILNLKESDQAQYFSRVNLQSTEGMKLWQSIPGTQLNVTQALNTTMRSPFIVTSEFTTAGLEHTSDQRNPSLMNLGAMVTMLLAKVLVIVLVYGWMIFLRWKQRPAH
# Chain of C3b (Homo sapiens), P01024 (P01024 23-667): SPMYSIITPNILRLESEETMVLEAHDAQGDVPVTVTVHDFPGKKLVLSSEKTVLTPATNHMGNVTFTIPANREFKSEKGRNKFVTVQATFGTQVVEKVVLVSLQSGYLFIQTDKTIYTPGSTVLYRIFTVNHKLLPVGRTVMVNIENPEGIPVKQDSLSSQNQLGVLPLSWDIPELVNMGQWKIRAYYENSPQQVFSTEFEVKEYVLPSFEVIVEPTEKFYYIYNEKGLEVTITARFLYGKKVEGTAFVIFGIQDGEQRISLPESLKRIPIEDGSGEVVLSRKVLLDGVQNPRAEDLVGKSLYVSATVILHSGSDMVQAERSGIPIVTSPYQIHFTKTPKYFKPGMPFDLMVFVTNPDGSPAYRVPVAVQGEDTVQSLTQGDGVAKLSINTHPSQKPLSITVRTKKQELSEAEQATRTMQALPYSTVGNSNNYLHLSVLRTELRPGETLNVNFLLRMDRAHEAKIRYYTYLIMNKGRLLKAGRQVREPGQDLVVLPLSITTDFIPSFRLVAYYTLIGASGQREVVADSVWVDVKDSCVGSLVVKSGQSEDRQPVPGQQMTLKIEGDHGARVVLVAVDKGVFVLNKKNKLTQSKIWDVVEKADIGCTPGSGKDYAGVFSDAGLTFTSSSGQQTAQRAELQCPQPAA
# Chain of wLAT-1A (Homo sapiens), Q01650 (Q01650 whole entry): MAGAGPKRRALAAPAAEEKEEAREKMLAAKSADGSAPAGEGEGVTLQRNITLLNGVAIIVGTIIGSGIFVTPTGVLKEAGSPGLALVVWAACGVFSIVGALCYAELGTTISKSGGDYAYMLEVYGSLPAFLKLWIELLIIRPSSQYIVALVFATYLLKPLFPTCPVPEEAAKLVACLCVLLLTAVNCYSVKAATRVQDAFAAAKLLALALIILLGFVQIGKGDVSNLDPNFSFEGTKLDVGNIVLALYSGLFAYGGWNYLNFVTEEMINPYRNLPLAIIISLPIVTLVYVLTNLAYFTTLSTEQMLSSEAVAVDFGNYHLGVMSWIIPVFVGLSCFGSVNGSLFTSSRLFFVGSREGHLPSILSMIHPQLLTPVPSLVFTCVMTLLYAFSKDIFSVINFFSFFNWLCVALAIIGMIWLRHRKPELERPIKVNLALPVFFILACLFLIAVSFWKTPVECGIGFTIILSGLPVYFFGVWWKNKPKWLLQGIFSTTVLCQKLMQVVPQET
# Chain of Regenerating Gene IV (Homo sapiens), Q9BYZ8 (Q9BYZ8 whole entry, looked up): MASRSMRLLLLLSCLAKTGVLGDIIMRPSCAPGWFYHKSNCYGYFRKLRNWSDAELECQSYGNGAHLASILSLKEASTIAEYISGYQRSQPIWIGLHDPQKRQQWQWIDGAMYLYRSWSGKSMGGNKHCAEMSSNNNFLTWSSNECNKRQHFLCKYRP
# Chain of Neurocan (Homo sapiens), O14594 (O14594 other isoform, or with tags, fused parts or gaps): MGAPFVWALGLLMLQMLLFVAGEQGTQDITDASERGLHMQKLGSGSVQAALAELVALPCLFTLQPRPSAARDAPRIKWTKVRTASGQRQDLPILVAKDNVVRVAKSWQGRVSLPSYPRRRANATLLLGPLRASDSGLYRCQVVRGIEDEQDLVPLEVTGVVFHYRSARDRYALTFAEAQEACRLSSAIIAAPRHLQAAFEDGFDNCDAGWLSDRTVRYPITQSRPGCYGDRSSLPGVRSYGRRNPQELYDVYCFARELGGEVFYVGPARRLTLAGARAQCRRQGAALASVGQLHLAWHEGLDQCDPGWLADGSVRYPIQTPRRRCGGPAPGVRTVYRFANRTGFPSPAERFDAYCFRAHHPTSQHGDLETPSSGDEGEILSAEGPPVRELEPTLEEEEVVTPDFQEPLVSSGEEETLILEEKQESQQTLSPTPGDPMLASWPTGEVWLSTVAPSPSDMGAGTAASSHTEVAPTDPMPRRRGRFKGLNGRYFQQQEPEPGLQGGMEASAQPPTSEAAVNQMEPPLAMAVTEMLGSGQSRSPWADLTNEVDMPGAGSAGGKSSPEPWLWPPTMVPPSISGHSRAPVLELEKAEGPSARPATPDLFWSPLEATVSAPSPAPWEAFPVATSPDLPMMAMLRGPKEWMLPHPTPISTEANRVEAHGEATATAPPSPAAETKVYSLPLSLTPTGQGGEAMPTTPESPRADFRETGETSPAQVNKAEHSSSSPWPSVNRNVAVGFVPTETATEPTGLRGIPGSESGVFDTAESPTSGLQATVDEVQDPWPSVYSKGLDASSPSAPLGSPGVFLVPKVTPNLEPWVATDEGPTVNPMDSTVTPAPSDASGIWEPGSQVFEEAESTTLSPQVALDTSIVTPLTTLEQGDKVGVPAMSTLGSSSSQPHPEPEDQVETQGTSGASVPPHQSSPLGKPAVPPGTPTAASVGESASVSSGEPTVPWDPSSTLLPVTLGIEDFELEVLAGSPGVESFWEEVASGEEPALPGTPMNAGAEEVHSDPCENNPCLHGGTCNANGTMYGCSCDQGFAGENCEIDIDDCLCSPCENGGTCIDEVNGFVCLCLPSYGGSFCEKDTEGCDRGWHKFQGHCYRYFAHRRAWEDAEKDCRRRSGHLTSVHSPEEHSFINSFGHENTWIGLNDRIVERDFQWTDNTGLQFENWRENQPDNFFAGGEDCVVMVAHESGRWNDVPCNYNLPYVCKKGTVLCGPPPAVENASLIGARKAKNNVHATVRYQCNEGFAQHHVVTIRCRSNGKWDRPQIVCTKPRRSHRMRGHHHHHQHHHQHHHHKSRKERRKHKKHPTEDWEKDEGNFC
# Chain of Aggrecan (Rattus norvegicus), NP_071526 (chain, as listed by the source): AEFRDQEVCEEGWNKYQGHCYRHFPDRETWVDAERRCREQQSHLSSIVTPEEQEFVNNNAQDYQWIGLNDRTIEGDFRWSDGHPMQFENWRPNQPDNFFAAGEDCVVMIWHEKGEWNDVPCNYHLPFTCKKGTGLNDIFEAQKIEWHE
# Chain of SRLC (Mus musculus), Q8VIF6 (Q8VIF6 other isoform, or with tags, fused parts or gaps): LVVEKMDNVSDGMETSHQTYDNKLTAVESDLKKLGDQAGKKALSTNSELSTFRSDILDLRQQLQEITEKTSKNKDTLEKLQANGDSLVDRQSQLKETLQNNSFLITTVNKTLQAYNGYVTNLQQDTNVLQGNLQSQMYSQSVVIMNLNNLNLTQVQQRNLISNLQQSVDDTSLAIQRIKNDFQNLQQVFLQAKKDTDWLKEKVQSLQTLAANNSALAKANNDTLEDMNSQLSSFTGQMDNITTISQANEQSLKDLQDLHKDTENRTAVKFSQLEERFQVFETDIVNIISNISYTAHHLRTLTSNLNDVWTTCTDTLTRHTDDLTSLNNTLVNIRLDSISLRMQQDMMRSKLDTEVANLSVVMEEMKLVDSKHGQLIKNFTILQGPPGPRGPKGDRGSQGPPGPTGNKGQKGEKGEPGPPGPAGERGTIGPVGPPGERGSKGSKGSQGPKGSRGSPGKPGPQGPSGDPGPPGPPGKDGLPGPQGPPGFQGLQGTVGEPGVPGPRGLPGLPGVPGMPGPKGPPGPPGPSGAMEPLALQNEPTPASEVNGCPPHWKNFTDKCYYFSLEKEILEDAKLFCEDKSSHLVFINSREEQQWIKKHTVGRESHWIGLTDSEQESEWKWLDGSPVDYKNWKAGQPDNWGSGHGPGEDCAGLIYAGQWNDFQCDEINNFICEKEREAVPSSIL
substance,measurement,setting,value
"Neurocan (Homo sapiens), O14594",glycan array binding signal (z-score),[1],-0.99
"CHI3L1 (Homo sapiens), P36222",glycan array binding signal (z-score),[2],15.6
same,glycan array binding signal (z-score),[1],14.5
same,glycan array binding signal (z-score),GlcNAc3Prop(b1-4)GlcNAc,-0.044
"C3b (Homo sapiens), P01024",glycan array binding signal (z-score),[3],7.72
same,glycan array binding signal (z-score),[4],2.75
"Regenerating Gene IV (Homo sapiens), Q9BYZ8",glycan array binding signal (z-score),GlcNAc3Prop(b1-4)GlcNAc,-0.463
"wLAT-1A (Homo sapiens), Q01650",glycan array binding signal (z-score),GlcNAc(b1-6)GalNAc,0.369
same,glycan array binding signal (z-score),GlcNAc3Prop(b1-4)GlcNAc,0.213
"PILRb (Mus musculus), Q2YSF2",glycan array binding signal (z-score),[1],-0.432
same,glycan array binding signal (z-score),GlcNAc(b1-6)GalNAc,-0.025
MpAFP RI GFP (Marinomonas primoryensis),glycan array binding signal (z-score),[2],-0.527
"Aggrecan (Rattus norvegicus), NP_071526",glycan array binding signal (z-score),[4],0.018
CHT (Homo sapiens),glycan array binding signal (z-score),"[2]; mutation: D138V, E140I",11.9
same,glycan array binding signal (z-score),"[1]; mutation: D138V, E140I",8.66
same,glycan array binding signal (z-score),"Kdn(a2-3)Gal(b1-3)GlcNAc; mutation: D138V, E140I",-0.105
Avaren (Actinomycete K97),glycan array binding signal (z-score),[5],-0.108
same,glycan array binding signal (z-score),GlcNAc(b1-6)GalNAc,-0.119
"Siglec-8 (Homo sapiens), Q9NYZ4",glycan array binding signal (z-score),[1],-0.111
same,glycan array binding signal (z-score),[4]; mutation: R125K,-0.467
"HARE (Homo sapiens), Q8WWQ8",glycan array binding signal (z-score),Kdn(a2-3)Gal(b1-3)GlcNAc,-0.646
"PILRa (Mus musculus), Q2YSF3",glycan array binding signal (z-score),[6],-0.314
same,glycan array binding signal (z-score),GlcNAc3Prop(b1-4)GlcNAc,-0.331
same,glycan array binding signal (z-score),[7],0.098
"SRLC (Mus musculus), Q8VIF6",glycan array binding signal (z-score),Kdn(a2-3)Gal(b1-3)GlcNAc,-0.229
